Drawing on ChEMBL document CHEMBL3988442, “University of Dundee, Small-Polar-MMV Screening Library” (2021), this text covers Percent Effect for ten compounds.

Common to all, as to set-up: scale not given: direction of the effect not stated beside the values
Assay [1] addresses Protein translocase subunit SecA (Escherichia coli (strain K12)) (UniProt P10408). As to the kind of experiment: Assay to Identify E. coli SecA ATPase Inhibitors. The assay is classed as functional. To be noted: 30 µM.
In assay [2] the target is T1, Ubiquitin-activating enzyme e1, putative (Leishmania donovani (strain BPK282A1)) (UniProt E9BSI1).
T1 sequence (whole entry): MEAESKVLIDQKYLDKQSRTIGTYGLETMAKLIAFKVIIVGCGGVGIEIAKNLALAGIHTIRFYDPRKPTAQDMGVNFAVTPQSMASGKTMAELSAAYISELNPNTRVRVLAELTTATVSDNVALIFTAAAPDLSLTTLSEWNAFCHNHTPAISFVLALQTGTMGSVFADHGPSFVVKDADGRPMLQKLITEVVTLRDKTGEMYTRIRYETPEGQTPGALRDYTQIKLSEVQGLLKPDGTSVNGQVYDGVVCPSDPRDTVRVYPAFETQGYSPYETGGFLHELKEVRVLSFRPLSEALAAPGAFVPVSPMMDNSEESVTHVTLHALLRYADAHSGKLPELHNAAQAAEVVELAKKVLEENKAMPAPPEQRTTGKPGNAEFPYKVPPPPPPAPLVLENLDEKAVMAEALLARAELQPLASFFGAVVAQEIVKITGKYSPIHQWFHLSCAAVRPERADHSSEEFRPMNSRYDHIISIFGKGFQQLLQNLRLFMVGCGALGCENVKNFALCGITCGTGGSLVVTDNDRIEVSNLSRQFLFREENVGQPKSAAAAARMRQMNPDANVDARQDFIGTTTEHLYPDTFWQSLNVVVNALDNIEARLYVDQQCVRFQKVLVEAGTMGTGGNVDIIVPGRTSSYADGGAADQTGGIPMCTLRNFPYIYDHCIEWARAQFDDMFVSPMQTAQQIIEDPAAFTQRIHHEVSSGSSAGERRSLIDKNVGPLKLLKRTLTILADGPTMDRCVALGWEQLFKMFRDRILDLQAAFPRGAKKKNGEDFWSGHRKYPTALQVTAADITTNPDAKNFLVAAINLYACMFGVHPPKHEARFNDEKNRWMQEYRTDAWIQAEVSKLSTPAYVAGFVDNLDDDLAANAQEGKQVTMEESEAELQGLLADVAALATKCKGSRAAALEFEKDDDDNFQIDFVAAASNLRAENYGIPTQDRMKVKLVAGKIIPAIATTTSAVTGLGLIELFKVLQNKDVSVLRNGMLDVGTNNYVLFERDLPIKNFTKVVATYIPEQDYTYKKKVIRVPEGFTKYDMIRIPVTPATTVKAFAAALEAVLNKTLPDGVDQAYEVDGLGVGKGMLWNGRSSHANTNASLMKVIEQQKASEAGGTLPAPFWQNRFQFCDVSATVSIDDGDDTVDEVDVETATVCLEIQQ
As to the kind of experiment: Leishmania donovani Ubiquitin Activating Enzyme (LdE1). The assay is classed as functional. To be noted: 30 µM.

The target in assay [3] is AMP-activated protein kinase, AMPK (Homo sapiens) (UniProt P54646+O43741+P54619+Q9UGJ0+Q9Y478+Q13131+Q9UGI9). Briefly: AMP-dependent Kinase enzyme assay. An in vitro enzyme assay that detects ADP turnover that is directly proportional to AMPK activity. This uses naive AMPK that is activated during the assay with MK-8722. The assay is classed as functional. To be noted: 30 µM.

The target in assay [4] is Sialic acid-binding Ig-like lectin 9 (Homo sapiens) (UniProt Q9Y336). Briefly: Hs-Siglec9 ALPHAscreen SOP 20170721. To be noted: 10 µM. For orientation: Bead proximity is the source of the signal in Alpha formats.
In a further assay the test system is Trypanosoma cruzi. Briefly: Trypanosoma cruzi phosphomannomutase and mannose-1-phosphate guanylyltransferase assay. To be noted: 10 µM. Format: functional.
Assay [5] addresses T2, Arginase-2, mitochondrial (Homo sapiens) (UniProt P78540).
T2 sequence (whole entry): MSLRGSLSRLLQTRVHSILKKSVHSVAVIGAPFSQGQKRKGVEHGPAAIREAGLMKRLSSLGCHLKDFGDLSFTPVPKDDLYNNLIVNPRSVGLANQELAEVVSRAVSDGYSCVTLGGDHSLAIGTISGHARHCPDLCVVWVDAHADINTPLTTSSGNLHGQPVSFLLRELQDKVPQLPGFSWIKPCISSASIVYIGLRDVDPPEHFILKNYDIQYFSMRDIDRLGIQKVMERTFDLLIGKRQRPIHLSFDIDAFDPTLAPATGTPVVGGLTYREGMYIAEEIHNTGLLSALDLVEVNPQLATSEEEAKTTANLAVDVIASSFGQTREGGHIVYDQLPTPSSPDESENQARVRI
Briefly: in vitro enzyme assay to detect the production of urea directly proportional to the activity of Arginase II. Note: in the data most compounds retested in dose-response had high values. The assay is classed as functional. To be noted: 33.3 µM.

The target of assay [6] is T3, Proteasome subunit beta (Trypanosoma cruzi) (UniProt O96673).
T3 sequence (whole entry): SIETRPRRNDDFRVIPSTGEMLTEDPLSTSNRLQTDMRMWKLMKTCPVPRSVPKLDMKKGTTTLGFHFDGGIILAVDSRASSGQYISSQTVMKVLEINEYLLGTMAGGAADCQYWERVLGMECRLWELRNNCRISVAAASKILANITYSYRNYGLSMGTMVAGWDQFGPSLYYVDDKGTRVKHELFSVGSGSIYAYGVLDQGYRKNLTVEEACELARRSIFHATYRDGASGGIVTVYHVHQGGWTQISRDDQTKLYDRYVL
As to the kind of experiment: Trypanosoma cruzi proteasome chymotrypsin-like activity (TcProtChymo) assay. Note: in the data most compounds retested in dose-response had high values. The assay is classed as functional. To be noted: 9.37 µM.

The species entered for the next assay is Homo sapiens. As to the kind of experiment: To identify inhibition of the IFN signalling (Jak-Stat) pathway via expression of an eGFP reporter gene under the control of an IFN-stimulated response element (ISRE) containing MxA promoter. To be noted: 30 µM. The assay is classed as functional.
Assay [7] concerns the target T4, Tyrosyl-tRNA synthetase, putative (Trypanosoma cruzi (strain CL Brener)) (UniProt Q4DSP6).
T4 sequence (whole entry): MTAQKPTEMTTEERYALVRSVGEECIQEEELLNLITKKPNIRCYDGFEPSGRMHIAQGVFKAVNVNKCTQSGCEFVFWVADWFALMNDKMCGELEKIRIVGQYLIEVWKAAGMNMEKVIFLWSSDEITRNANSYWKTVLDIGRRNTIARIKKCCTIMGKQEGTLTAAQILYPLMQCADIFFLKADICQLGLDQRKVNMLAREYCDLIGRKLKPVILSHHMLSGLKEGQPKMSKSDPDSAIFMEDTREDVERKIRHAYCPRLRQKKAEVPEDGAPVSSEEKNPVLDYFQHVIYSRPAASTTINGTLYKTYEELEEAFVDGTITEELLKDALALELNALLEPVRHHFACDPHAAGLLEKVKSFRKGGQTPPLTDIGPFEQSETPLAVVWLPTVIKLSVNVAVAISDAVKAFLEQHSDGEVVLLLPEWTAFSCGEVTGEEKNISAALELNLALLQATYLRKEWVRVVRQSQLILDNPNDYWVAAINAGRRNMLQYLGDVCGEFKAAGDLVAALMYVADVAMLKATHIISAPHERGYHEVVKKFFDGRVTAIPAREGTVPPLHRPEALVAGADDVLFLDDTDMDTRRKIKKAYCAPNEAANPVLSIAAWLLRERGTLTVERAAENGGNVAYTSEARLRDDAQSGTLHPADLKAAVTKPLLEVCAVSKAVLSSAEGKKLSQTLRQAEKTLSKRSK
As to the kind of experiment: Trypanosoma cruzi tyrosyl tRNA synthetase (TcYRS) _High Tyrosine SOP. Note: in the data most compounds retested in dose-response had high values. Format: functional. To be noted: 30 µM.

The target of assay [8] is T4, Tyrosyl-tRNA synthetase, putative (Trypanosoma cruzi (strain CL Brener)). As to the kind of experiment: Trypanosoma cruzi tyrosyl tRNA synthetase (TcYRS) SOP. The assay is classed as functional. To be noted: 30 µM.
The target in assay [9] is Chromo domain-containing protein 1 (Saccharomyces cerevisiae (strain ATCC 204508 / S288c) (Baker's yeast)) (UniProt P32657). Briefly: ScCHD-1 Enzyme Inhibition Assay. Note: in the data most compounds retested in dose-response had high values. Format: functional. To be noted: 30 µM.

For some assays here: Results with a measured potency or affinity are listed apart.

Sequence of Sialic acid-binding Ig-like lectin 9 (Homo sapiens) (Q9Y336 whole entry): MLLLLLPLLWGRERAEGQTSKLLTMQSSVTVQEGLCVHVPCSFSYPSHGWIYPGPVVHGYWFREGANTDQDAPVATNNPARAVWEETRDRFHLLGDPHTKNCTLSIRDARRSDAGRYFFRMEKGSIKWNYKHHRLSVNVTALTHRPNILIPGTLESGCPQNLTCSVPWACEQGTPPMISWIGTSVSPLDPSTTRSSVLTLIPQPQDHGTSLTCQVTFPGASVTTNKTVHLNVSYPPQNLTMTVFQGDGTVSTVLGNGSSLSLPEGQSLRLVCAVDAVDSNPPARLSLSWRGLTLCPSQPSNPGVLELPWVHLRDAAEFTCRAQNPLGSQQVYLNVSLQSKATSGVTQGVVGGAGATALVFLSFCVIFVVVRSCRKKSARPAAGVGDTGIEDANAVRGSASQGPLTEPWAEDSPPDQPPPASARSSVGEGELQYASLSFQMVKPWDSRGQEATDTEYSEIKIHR
Sequence of Protein translocase subunit SecA (Escherichia coli (strain K12)) (P10408 whole entry): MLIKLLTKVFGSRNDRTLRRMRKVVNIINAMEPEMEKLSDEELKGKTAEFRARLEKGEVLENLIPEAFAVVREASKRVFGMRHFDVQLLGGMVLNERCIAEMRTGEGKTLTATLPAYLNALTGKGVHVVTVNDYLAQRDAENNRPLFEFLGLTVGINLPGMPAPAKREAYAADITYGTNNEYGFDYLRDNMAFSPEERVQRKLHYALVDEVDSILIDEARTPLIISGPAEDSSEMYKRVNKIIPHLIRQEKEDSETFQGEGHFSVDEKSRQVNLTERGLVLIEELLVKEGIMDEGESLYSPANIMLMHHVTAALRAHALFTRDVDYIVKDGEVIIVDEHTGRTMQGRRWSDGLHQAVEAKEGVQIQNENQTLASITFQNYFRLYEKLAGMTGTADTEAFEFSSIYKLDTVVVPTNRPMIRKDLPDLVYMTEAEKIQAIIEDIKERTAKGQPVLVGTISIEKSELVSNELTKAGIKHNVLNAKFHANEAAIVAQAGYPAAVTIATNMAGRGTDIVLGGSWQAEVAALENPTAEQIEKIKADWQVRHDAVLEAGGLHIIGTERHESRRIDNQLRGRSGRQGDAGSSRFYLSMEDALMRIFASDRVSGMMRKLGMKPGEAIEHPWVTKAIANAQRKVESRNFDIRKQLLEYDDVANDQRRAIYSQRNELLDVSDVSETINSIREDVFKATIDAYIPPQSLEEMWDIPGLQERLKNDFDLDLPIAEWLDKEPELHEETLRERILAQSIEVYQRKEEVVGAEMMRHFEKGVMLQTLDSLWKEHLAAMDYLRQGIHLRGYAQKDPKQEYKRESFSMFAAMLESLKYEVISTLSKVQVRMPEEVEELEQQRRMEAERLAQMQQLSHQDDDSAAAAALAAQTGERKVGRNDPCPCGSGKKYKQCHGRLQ
Sequence of Chromo domain-containing protein 1 (Saccharomyces cerevisiae (strain ATCC 204508 / S288c) (Baker's yeast)) (P32657 whole entry, the tested form may be a part): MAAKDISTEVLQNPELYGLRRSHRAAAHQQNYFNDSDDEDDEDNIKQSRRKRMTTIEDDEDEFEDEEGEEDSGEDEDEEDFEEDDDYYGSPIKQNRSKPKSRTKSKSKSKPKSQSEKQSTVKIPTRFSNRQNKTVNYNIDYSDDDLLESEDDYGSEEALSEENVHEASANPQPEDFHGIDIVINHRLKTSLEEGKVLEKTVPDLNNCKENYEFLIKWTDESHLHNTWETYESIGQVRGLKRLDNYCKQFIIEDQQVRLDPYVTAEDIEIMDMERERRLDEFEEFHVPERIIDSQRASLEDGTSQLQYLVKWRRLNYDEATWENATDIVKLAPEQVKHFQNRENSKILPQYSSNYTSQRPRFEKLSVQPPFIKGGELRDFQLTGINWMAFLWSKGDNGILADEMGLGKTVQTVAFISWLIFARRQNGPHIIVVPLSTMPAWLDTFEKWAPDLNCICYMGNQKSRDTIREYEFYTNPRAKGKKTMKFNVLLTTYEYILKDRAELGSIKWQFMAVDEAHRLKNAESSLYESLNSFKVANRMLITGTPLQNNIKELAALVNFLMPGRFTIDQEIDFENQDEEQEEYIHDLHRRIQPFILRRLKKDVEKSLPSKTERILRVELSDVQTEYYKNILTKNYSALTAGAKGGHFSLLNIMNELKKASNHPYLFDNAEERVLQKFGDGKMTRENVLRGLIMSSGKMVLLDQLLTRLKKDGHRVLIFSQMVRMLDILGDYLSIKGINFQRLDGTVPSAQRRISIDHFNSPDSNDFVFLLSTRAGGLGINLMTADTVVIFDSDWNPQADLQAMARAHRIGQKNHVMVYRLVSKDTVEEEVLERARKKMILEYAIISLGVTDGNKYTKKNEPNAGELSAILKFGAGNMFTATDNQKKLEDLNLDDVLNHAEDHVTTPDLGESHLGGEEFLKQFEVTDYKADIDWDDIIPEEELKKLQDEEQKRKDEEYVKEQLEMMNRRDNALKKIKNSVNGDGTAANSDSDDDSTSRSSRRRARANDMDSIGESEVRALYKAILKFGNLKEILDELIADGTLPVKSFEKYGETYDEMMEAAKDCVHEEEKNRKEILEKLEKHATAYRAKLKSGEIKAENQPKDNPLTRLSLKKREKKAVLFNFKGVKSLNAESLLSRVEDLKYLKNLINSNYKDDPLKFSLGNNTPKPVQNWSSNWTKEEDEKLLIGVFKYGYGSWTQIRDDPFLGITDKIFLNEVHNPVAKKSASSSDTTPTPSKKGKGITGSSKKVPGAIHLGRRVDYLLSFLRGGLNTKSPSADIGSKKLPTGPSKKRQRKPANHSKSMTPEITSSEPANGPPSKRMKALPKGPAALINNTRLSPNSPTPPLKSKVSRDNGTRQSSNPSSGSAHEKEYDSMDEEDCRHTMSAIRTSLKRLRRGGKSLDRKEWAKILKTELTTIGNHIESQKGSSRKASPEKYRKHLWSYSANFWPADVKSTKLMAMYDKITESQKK

Regarding `CNC(=O)c1cccc(NC(=O)CN2CCN(S(C)(=O)=O)CC2)c1`, the Percent Effect in assay [1] was -3.07%; in assay [2] it was 18.9%; in assay [3], -6.24%; in assay [4], 18.5%; in the assay on Trypanosoma cruzi, 5.57%; in assay [5], 4.22%. Also, the Percent Effect in assay [6] was 13.8%; in the assay filed under Homo sapiens, 8.76%; in [7], 5.38%; in assay [8] it was 16.1%; in assay [9] it was -3.08%.

In the case of `Cc1ccc(CN2CCC3(CC(C(=O)NCC4CC4)=NO3)C2)cc1C` (stereo not given), the Percent Effect was -4.16% in assay [1]; 2.67% in assay [2]; 7.69% in [3]; -4.65% in assay [4]; -4.05% in the assay on Trypanosoma cruzi; -64% in assay [5]. Further, the Percent Effect was 0.684% in [6]; 2% in the assay filed under Homo sapiens; 0% in assay [7]; 7.5% in assay [8]; -7.33% in [9].

On to `Cc1cc(C)n(-c2cncc(N3CCN(C(=O)C(C)(C)C)CC3)n2)n1`, for which the Percent Effect in assay [1] was -5.22%; in [2] it was 5.41%; in assay [3], 10.4%; in [4], -2.19%; with Trypanosoma cruzi, -3.71%; in assay [5], -0.833%. The Percent Effect in [6] is 13.3%; in the assay listed under Homo sapiens it was 10.5%; in assay [7], 3.96%; in assay [8], 1.22%; in [9], -3.42%.

For the compound `CN(C)C(=O)C1CN(Cc2ccccc2)CCN(S(C)(=O)=O)C1` (stereo not given), the Percent Effect is -5.51% in [1]; 17.6% in [2]; 8.68% in [3]; 7.06% in assay [4]; 4.35% with Trypanosoma cruzi; -3.02% in assay [5]. For the same compound, the Percent Effect is 3.12% in assay [6]; 11.2% in the assay filed under Homo sapiens; 2.15% in assay [7]; 9.09% in assay [8]; -19.2% in assay [9].

Take `Cc1nn(C)c2c(N3CCN(C(=O)NC4CCCCC4)CC3)ncnc12`: the Percent Effect in assay [1] is -1.64%; in [2] it was 9.33%; in assay [3], -2.22%; in assay [4], -3.41%; in the assay on Trypanosoma cruzi, -5.5%; in assay [5], 0.528%. Moreover, the Percent Effect is 11.7% in assay [6]; 0.346% in the assay listed under Homo sapiens; 2.12% in assay [7]; 5.13% in assay [8]; -10.1% in [9].

In the case of `COc1ncccc1NC(=O)C1CCN(S(C)(=O)=O)CC1`, the Percent Effect is -2.31% in assay [1]; 15.6% in assay [2]; -6.01% in [3]; 4.87% in [4]; 0.749% in the assay on Trypanosoma cruzi; -0.356% in [5]. Moreover, the Percent Effect is 6.42% in assay [6]; 15.1% in the assay filed under Homo sapiens; 6.8% in [7]; 21.9% in [8]; -9.19% in assay [9].

On to `CCC(CC)C(O)CNC(=O)Nc1cc(C)nn1C` (stereo not given), for which the Percent Effect was -6.46% in [1]; 5.06% in assay [2]; 0.487% in [3]; 6.21% in assay [4]; 6.7% in the assay on Trypanosoma cruzi; -1.9% in [5]. Moreover, the Percent Effect was 5.16% in [6]; -23.6% in the assay listed under Homo sapiens; 1.48% in [7]; 16.5% in [8]; -6.04% in [9].

Regarding `CNC(=O)C1CCN(C(=O)c2cccn2Cc2cccs2)CC1`, the Percent Effect was -4.47% in [1]; -2.6% in assay [2]; 1.37% in assay [3]; -5.3% in assay [4]; -5.99% in the assay on Trypanosoma cruzi; 2.85% in assay [5]. The Percent Effect in assay [6] is 6.25%; in the assay listed under Homo sapiens, 40.1%; in [7], 6.8%; in assay [8] it was 9.76%; in [9], -7.72%.

Consider `O=C(NC(Cc1ccsc1)c1nccs1)C1CCOCC1` (stereo not given), for which the Percent Effect in assay [1] was -2.92%; in assay [2], 9.46%; in [3], 12.2%; in assay [4], 0.886%; in the assay on Trypanosoma cruzi, -4.74%; in assay [5], -0.232%. Moreover, the Percent Effect in [6] was determined as 3.12%; in the assay listed under Homo sapiens, 10.9%; in assay [7], 1.07%; in [8] it was 9.09%; in assay [9] it was 7.79%.

For `FC(F)(F)Cc1noc(CN2CCCC2c2noc(C3CC3)n2)n1` (stereo not given), the Percent Effect in assay [1] was -1.65%; in assay [2] it was 13.5%; in [3] it was -5.95%; in [4], 4.29%; with Trypanosoma cruzi it was 4.06%; in [5], -10.8%. For the same compound, the Percent Effect in assay [6] is 5.59%; in the assay listed under Homo sapiens, 7.37%; in [7] it was 7.39%; in assay [8], 23.5%; in assay [9], -9.28%.
